# Experimental data from PubChem BioAssay (Tox21).
# Inconclusive results are not listed. A call without a number means that no potency is given here. The source holds several records for some structures; these can differ, active in one and inactive in another. Calls of active or inactive are those of the source. Calls follow the shape of the full dose curve.
# Assay: qHTS assay to identify small molecule antagonists of the estrogen receptor alpha (ER-alpha) signaling pathway using the BG1 cell line (AID 743080);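 also: BG1 cells stimulated with 17beta-estradiol alongside compound; nearly all actives have a fitted effect of over 25% in size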
# Details: BG1Luc4E2 ERE-luciferase antagonist mode, luminescence; series mostly up to 70.3 µM
# Source text: National Center for Advancing Translational Sciences [NCATS]
# NIH Chemical Genomics Center [NCGC]
# U.S. Environmental Protection Agency [EPA]
# National Institutes of Environmental Health Sciences [NIEHS]
# National Toxicology Program [NTP]
# U.S. Food and Drug Administration [FDA]
# Estrogen receptor (ER), a nuclear hormone receptor, plays an important role in development, metabolic homeostasis and reproduction. Endocrine disrupting chemicals (EDCs) and their interactions with steroid hormone receptors like ER causes disruption of normal endocrine function. Therefore, it is important to understand the effect of environmental chemicals on the ER signaling pathway. To identify ER antagonists, BG1-Luc-4E2 cell line (provided by Dr. Michael Denison from University of California) has been used to screen the Tox21 10K compound library. BG1Luc4E2 cell line endogenously expresses full-length ER-alpha and is stably transfected with a plasmid containing four estrogen responsive elements (ERE) upstream of a luciferase reporter gene.
# Tox21 Assay Protocol Summary:
# BG1-Luc-4E2 cells were cultured in phenol red free assay medium containing 10% charcoal stripped FBS for 5 days before the assay was performed. The cells were dispensed at 4,000 cells/4 uL of assay medium per well into white wall/solid-bottom 1536-well plates using a Multidrop Combi (ThermoFisher Scientific, Waltham, MA) dispenser. The assay plates were incubated at a 37C and 5% CO2 for 24 h, and then 23 nL of compounds dissolved in DMSO, positive controls or DMSO only was transferred to the assay plate using a Pintool station (Kalypsys, San Diego, CA), followed by addition of 1 uL of 17beta-estradiol in assay medium using a Flying Reagent Dispenser (Aurora Discovery, San Diego, CA). After the plates were incubated at 37 C and 5% CO2 for 21.5 h, 1 uL of CellTiter-Fluor reagent (Promega, Madison, WI) of measuring cytotoxicity was added using Flying Reagent Dispenser (FRD) to each well. The assay plates were incubated at 37 C and 5% CO2 for additional 30 min and the fluorescence intensity was quantified by a ViewLux plate reader (PerkinElmer, Shelton, CT). For measuring luciferase reporter gene activity, 4 uL of ONE-Glo reagent (Promega) was added to each plate using an FRD and luminescence was quantified by a ViewLux plate reader after 30 min incubation at room temperature.
# Potency is read from the fitted curve at half-maximal effect.
row,Compound,Potency
1,CC(=O)O[C@@]12CO[C@@H]1C[C@H](O)[C@@]1(C)C(=O)[C@H](O)C3=C(C)[C@@H](OC(=O)[C@H](O)[C@@H](NC(=O)OC(C)(C)C)c4ccccc4)C[C@@](O)([C@@H](OC(=O)c4ccccc4)[C@H]21)C3(C)C,59.6 nM (active) and inactive
2,CC(C)NNC(=O)c1ccncc1,inactive
3,CCCCc1ccc2c(n1)[C@@H](c1ccc(OC)cc1C[C@H](C)C(=O)O)[C@H](C(=O)O)[C@H]2c1ccc2c(c1)OCO2,inactive
4,CC(C)(C)C(=O)c1ccccc1,inactive
5,Cc1ccc(C(=O)c2ccc(CC(=O)O)n2C)cc1,inactive
6,CCCCCCCCCC[N+](C)(C)[O-],inactive
7,CCOC(=O)OC(C)OC1=C(C(=O)Nc2ccccn2)N(C)S(=O)(=O)c2ccccc21 (stereo not given),inactive
8,CN(C)C(=O)Oc1cccc([N+](C)(C)C)c1,inactive
9,CCOC(=O)c1cnc2c(cnn2CC)c1NN=C(C)C,inactive
10,FB(F)F,inactive
11,CCC(C)(CCCC(C)C)OC(C)=O (stereo not given),inactive
12,O=C(CO)[C@@H](O)[C@H](O)[C@@H](O)CO,inactive
13,N[C@@H](CCC(=O)O)C(=O)O,inactive
14,O=C(c1ccccc1O)c1ccccc1O,inactive
15,CC1CCC(CO)CC1 (stereo not given),inactive
16,O=C(O)c1cn(C2CC2)c2cc(N3CCNCC3)c(F)cc2c1=O,inactive
17,Cc1ncc([C@@H](CCCCCCc2ccc3c(n2)NCCC3)CC(=O)O)cn1,inactive
18,CO[C@@]1(NC(=O)C(C(=O)O)c2ccc(O)cc2)C(=O)N2C(C(=O)O)=C(CSc3nnnn3C)CO[C@@H]21 (stereo not given in full),inactive
19,C[N+](C)(C)CCCCCCCCCC[N+](C)(C)C,inactive
20,CCCCN(CCC(=O)OCC)C(C)=O,inactive

row,Compound,Potency
1,CC(=O)N[C@H]1[C@H]([C@H](O)[C@H](O)CO)OC(C(=O)O)=C[C@@H]1N=C(N)N,inactive
2,CCCOC(=O)CC,inactive
3,C=CCCCCCCCCC(=O)OCC,inactive
4,C=COC(=O)C(C)(CC)CCC(C)C (stereo not given),inactive
5,O=S(=O)(O)c1cccc(S(=O)(=O)O)c1,inactive
6,NC(N)=NCCN1CCCCCCC1,inactive
7,Cc1ccc(C(=O)Nc2ccc(S(=O)(=O)O)c3cc(S(=O)(=O)O)cc(S(=O)(=O)O)c23)cc1NC(=O)c1cccc(NC(=O)Nc2cccc(C(=O)Nc3cc(C(=O)Nc4ccc(S(=O)(=O)O)c5cc(S(=O)(=O)O)cc(S(=O)(=O)O)c45)ccc3C)c2)c1,inactive
8,c1coc(CNc2ncnc3nc[nH]c23)c1,inactive
9,NC(CCC(=O)O)C(=O)O (stereo not given),inactive
10,COc1cc(C(=O)OC(COCCC(C)C)CN2CCOCC2)cc(OC)c1OC (stereo not given),inactive
11,CC(N)C12CC3CC(CC(C3)C1)C2 (stereo not given),inactive
12,CC(CC=O)CC(C)(C)C (stereo not given),inactive
13,CC(=O)NC(=O)c1ccccc1O,inactive
14,CC(=O)c1ccccc1[N+](=O)[O-],inactive
15,CCCC[N+](C)(CCCC)CCCC,inactive
16,CCOC(=O)c1ccccc1,inactive
17,CC(=O)Oc1cccc(C)c1,inactive
18,C[C@H]1C[C@H]2[C@@H]3CCC4=CC(=O)C=C[C@]4(C)[C@H]3C(=O)C[C@]2(C)[C@@]1(O)C(=O)CO,inactive
19,CCCO[Si](OCCC)(OCCC)OCCC,inactive
20,CCNS(=O)(=O)c1ccc(C)cc1,inactive
